Screens deposited in PubChem by ICCB-Longwood Screening Facility, Harvard Medical School.
PV pol inh – inhibitors of poliovirus RNA polymerase binding and polymerization | hit rate 0.66% among 150,000 | poliovirus polymerase elongation, fluorescence polarization; stronger effect = lower value | % elongation, % (compound at 16.7 µg/mL); in the data active = % elongation below about 90%
Target sequence (P03300 1749-2209 limits assumed): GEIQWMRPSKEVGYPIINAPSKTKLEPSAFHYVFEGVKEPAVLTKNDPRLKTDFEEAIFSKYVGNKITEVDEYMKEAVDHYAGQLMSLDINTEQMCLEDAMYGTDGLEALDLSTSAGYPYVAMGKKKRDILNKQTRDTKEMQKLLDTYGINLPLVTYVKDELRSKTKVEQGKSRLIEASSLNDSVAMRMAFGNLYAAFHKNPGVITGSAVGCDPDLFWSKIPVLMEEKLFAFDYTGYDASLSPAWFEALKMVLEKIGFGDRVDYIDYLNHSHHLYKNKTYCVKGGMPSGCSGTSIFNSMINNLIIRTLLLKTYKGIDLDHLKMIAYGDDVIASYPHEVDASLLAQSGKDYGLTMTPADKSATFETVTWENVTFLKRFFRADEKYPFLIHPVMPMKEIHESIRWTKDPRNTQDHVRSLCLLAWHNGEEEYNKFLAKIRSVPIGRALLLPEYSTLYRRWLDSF
MbtI inh – inhibitors of Mycobacterium tuberculosis siderophore enzyme MbtI; inhibition, % (concentration not given with the values); purified MbtI enzyme, fluorescence intensity read-out; hit rate 0.89% among 100,000; in the data active = inhibition mostly above about 56%, no sharp cut-off; inactive = mostly below about 77%
AID504770 – E. coli YBA685 growth inhibition, screen for V. cholerae RctB inhibitors; AID 504770; z-score (no concentration beside the values); hit rate 0.27% among 130,000; E. coli YBA685 rctB-dependent plasmid, OD600 growth, 3 h; stronger effect = lower value; in the data active = z-score below about -2, passing the limit was not always enough
Mtb MenB inh – blocks the Mycobacterium tuberculosis MenB enzyme; AID 540299; MenB enzyme assay, absorbance read-out; hit rate 0.43% among 100,000; P9WNP5; inhibition, % (no concentration beside the values); in the data active = inhibition above about 21%, passing the limit was not always enough
* = called active by the depositor; . = no result given. This is a sample that favours compounds with a hit; in the whole collection about 1.4% have one here.

SMILES	PV pol inh	MbtI inh	AID504770	Mtb MenB inh
CC1(C)CC(=O)C=C(NNc2ccccn2)C1	101	58*	-0.55	-78
CC1CCN(S(=O)(=O)c2ccc(S(=O)(=O)N3CCCN(Cc4ccccc4)C3)cc2)CC1	104	0	1.4	36*
CNC(=S)N/N=C/c1cccc(Cl)c1	13*	24	-0.5	-6
CCCc1cc(=O)c2c(O)cccc2o1	.	.	-0.55	.
COc1ccc(CNc2nccs2)cc1OC	101	4	1.3	29*
COc1cccc(C(=O)CC#N)c1	104	-8	-0.65	0
CCn1cc2c(n1)-c1c(oc(C(=O)Nc3ccc(Br)cc3F)c1C)CC2	53*	.	.	.
C=CCn1c(=S)[nH]c2cc(C(=O)O)ccc2c1=O	104	14	-0.3	0
O=C(O)CCCC(=O)Nc1ccc(C(=O)N2CCCCC2)cc1	102	-2	1.6	33*
Cc1ccc(O)c(C(=O)c2cnn(C(=O)Cc3csc(C)n3)c2)c1	86*	-13	1.4	-27
Cc1cc(C)c(C#N)c(SCC(=O)Nc2ccccc2C#N)n1	103	.	.	.
CCN(CC)C(=O)COc1ccccc1C(=O)NCc1ccccc1	102	-6	-0.45	27*
O=C(CCC1CCCCC1)Nc1c[nH]c(=O)[nH]c1=O	102	-5	-2.2*	0
CCOC(=O)c1cc(C#N)c(SCC(=O)OCc2ccc(C#N)cc2)nc1C	104	-6	-0.55	-3
O=C1C2CCCC2=NN1c1ccccc1 (stereo not drawn)	106	59*	0.6	-13
Cc1ccc(S(=O)C(F)(F)F)cc1 (stereo not drawn)	104	0	0.45	.
CC(=O)N1CCN(c2nc(N)c3c(N)nc4c(c3c2C#N)CC(=O)N4C)CC1	18*	-18	0.25	2
O=C(NCc1ccc(Cl)cc1)c1cc2c(Cl)nc3ccccc3c2s1	103	25	1	7
Cc1ccc(S(=O)(=O)N=C2C=CC(=NS(=O)(=O)c3ccc(C)cc3)C=C2)cc1	102	72*	0	-10
O=C(CCc1nnc2ccc(N3CCCCC3)nn12)N1CCCC1	102	18	-1	3
COc1ccc(C(=O)Nc2nc3c(s2)Cc2cc(OC)ccc2-3)cc1	67*	.	.	.
NNc1ccc(Br)cc1	106	.	-6.3*	22
O=C(N1CCOCC1)N1CCN(c2ccccc2)CC1	99	2	-0.2	36*
CN1CC(=O)NC(=O)C1	84*	32	-0.15	-4
S=c1[nH]c2ccc(Cl)cc2[nH]1	103	82*	-0.55	-23
SMILES	PV pol inh	MbtI inh	AID504770	Mtb MenB inh
CC1CCCC(C)N1C(=O)c1ccccc1NS(=O)(=O)c1ccc(F)cc1 (stereo not drawn)	101	-6	-0.05	.
CCCCN1CNC(=S)NC1	103	7	1.2	-20
C/C(=N\NC(=O)c1nc(Cl)c(Cl)c(N)c1Cl)c1cc(O)ccc1O	105	56*	1.4	-19
NC(=O)N/N=C/c1ccc([N+](=O)[O-])o1	101	10	-3.5*	-1
CCN(CC)Cc1cc(Nc2ccnc3cc(Cl)ccc23)ccc1O	101	24	.	-6
CCC(=O)c1cc(Cl)ccc1O	103	-3	-0.2	-3
O=C(Nc1ccc(Br)cc1C(=O)c1ccccc1)c1ccco1	.	.	-0.3	.
CCN1CCCC1CNC(=O)Nc1cn(CC(C)C)c(=O)c2ccccc12 (stereo not drawn)	100	-28	-0.3	-10
C=CCSc1ncc2c(=S)[nH]c(=S)[nH]c2n1	93	56*	-0.2	-102
COc1ccc(-c2cn3c(n2)sc2cc(C(=O)NCCCN4CCCCC4)ccc23)cc1	90*	.	.	.
CCCN(CCC)C(=O)Nc1cn(CC(C)C)c(=O)c2ccccc12	97	120	0.3	-24
CCOC(=O)C(Nc1cccc(F)c1)c1ccccc1 (stereo not drawn)	.	-7	0.1	.
COc1ccc(-c2noc(NCCCN3CCCC3=O)n2)cc1OC	103	-10	-1.1	-28
COc1cc(OC)c(OC)cc1CN1CCN(c2cccc(C)c2C)CC1	96	-1	-0.3	4
COc1ccc(S(=O)(=O)C(F)(F)F)cc1NC(C)=O	103	4	1.1	.
CCCn1nnnc1SCC(=O)c1ccccc1	103	3	1.6	31*
CCOc1ccc(-c2c(C)nn3c2NCN(Cc2ccc(C)cc2)C3)cc1OCC	100	-1	-0.1	2
COc1cccc(N2CC(NC(=O)/C=C\c3ccc4c(c3)OCO4)CC2=O)c1 (stereo not drawn)	81*	.	.	.
Cc1ccc(/C=C2\CCCc3ccccc3C2=O)o1	103	21	1.2	-10
O=C1C2SCCN2C(=S)N1c1cccc(C(F)(F)F)c1 (stereo not drawn)	100	70*	-0.8	2
O=C(O)Cn1c2ccccc2c2n[nH]c(=S)nc21	101	90*	1.3	-22
COc1cccc(C2NS(=O)(=O)N=C3CCCCCN32)c1OC(F)F (stereo not drawn)	103	3	-0.2	-13
C/C(=C\C(=O)c1cccnc1)Nc1ccccc1O	102	27	0.25	60*
O=C1NC(=O)N(CCc2ccc(F)cc2)C(=O)/C1=C\c1ccc(O)c(O)c1	100	51*	-0.45	-33
Oc1cc(Cl)c(Cl)cc1O	92	102*	-3.5*	-61
SMILES	PV pol inh	MbtI inh	AID504770	Mtb MenB inh
COc1ccc(C(=O)n2c3c(c(=O)n2-c2ccccc2)Cc2ccc(OC)cc2O3)cc1	101	0	0.15	54*
CCOC(=O)c1c(NC(=O)c2cc(-c3cccc(Cl)c3)on2)sc(C)c1C	96	.	.	.
Cc1cccc(C)c1Nc1nn2c(=O)c3ccccc3nc2s1	88*	51	-0.8	-33
CC1CCN(CCCNC(=O)c2cn(C)c3ccc(S(=O)(=O)N(C)C4CCCCC4)cc3c2=O)CC1	108	.	.	.
Cc1cccc(-n2c(=O)c3c4c(sc3n3c(=S)[nH]nc23)CCCC4)c1	100	-1	0.05	-43
NC(=S)Nc1ccc(C(=O)O)cc1	81*	92	0.15	-79
CC(C)Cn1c(=S)[nH]c2ccccc21	99	17	0.7	0
COc1ccc(-c2cc3ccccc3n2CC(O)CNCc2ccccc2)cc1 (stereo not drawn)	.	.	0.4	.
O=c1[nH]c(=S)[nH]nc1Cc1ccc(Cl)c(Cl)c1	102	58*	-0.4	-27
O=c1cc(CSc2nnnn2-c2ccccc2)nc(Nc2ccc(F)cc2)[nH]1	.	-10	-3.3*	.
CCn1c(SCc2nnc(-c3ccccc3)o2)nc2sc(C)c(C)c2c1=O	105	-4	-0.95	-10
O=C(Nc1ccc(-c2nc3ccccc3s2)c(O)c1)c1ccccc1	106	6	-0.25	-19
COc1cc(NC(=O)CS)cc(OC)c1	99	90*	-0.2	-107
CCn1c(C(=O)O)c(CC(=O)Nc2cc(OC)ccc2OC)c2ccccc21	98	18	-0.15	11
O=C1Cc2ccccc2C(=O)N1Cc1ccco1	76*	-7	0.65	.
O=C(O)C1C2C=CC3(CN(Cc4cccc(Cl)c4Cl)C(=O)C13)O2 (stereo not drawn)	99	7	0.55	-18
O=C(CCCn1nc(-c2ccccc2)c2ccccc21)NCc1ccco1	103	4	-0.55	-21
